# In all, about 16,000 compounds went through this assay and about 5,100 (32%) were called active. About 25% were inconclusive and are not listed. The list shows a part of the results. Some compounds were tested as several samples or in several runs, with calls that do not always agree. A number with no mark means an inactive call. Calls follow the shape of the dose curve; as a rule, active = well fitted curve in the direction sought with a large enough effect; inconclusive = small, poorly fitted or top-dose-only effect, or effect the other way; inactive = no such curve, though single readings can be large or run the other way.
# Biological target: Cytochrome P450 3A4 (Homo sapiens) (UniProt P08684)
# Sequence (P08684 whole entry, looked up): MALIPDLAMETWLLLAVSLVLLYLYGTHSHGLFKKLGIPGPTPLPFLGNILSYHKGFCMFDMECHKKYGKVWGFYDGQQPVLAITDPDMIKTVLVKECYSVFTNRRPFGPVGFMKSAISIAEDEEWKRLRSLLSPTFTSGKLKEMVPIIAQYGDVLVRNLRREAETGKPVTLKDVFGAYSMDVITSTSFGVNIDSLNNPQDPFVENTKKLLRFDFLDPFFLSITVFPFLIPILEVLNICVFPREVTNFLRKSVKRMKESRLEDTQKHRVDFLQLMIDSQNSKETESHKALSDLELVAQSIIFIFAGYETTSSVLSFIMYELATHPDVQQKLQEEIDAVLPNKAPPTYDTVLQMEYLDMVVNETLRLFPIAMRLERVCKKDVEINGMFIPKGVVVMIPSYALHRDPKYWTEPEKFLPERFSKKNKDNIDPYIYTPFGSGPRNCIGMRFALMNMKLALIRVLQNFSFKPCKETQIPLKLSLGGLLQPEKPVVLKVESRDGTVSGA
# Assay: Cytochrome panel assay with activity outcomes
# Settings: recombinant CYP, pro-luciferin dealkylation, luminescence, p450-cyp3a4; series mostly up to 57.1 µM; activity, negative = inhibition: at the top concentration
# % is scaled to controls: 0 for no effect and ±100 for the full control effect.
SMILES,"activity, negative = inhibition",AC50
CCc1nc(SCC(=O)c2ccc(Cl)s2)c2oc3ccccc3c2n1,,7.94 µM (active)
CC[C@@H]1CC(=O)N(SC[C@H](N)C(=O)O)C1=O,-4.06% [at 11.4 µM],
COc1ccc(C(=O)c2cnc3ccccc3c2-c2ccccc2)cc1,,12.6 µM (active)
COc1cc(-c2nnc(SCC(=O)Nc3ccc4c(c3)OCCO4)o2)cc(OC)c1OC,,8.91 µM (active)
COc1ccc(-n2c(=O)c(C)nc3cnc(Nc4ccccc4)nc32)cc1,,12.6 µM (active)
Oc1ccc2ccccc2c1/C=C\c1ccc2c(Br)cc(Br)c(O)c2n1,-13.3% [at 11.4 µM],
O=C(Nc1ccc(Cl)cc1)OCc1cc(-c2ccccc2Cl)on1,28.2% [at 2.29 µM],
O=C(O)c1nc(-c2ccccc2)[nH]c1C(=O)O,-3.83% [at 11.4 µM],
COc1nc(Oc2ccc(/C=N/O)cc2)nc(N(C)C)n1,-3.18% [at 2.29 µM],
CC(=O)OC[C@@H]1O[C@H](CCON=C(C)C)C=C[C@@H]1OC(C)=O,-14.8% [at 11.4 µM],
CO[C@H]1COC(=O)C/C=C\[C@@H](C)COC(=O)[C@H]2CCCN2C(=O)C/C=C\[C@H]1C,-22.4% [at 11.4 µM],
CN(Cc1ccccc1)S(=O)(=O)c1ccc(OCC(=O)N2CCOCC2)cc1,-0.529%,
c1cncc(-c2cncnc2NCc2cccs2)c1,,2 µM (active)
Cc1c(Cl)cccc1NC(=O)CCC(=O)NNC(=O)c1ccco1,1.8% [at 2.29 µM],
Nc1ncnc2c1ncn2[C@@H]1CCCO1,-2.95%,
Cc1ccccc1-c1cncnc1NCc1ccccc1,,0.316 µM (active)
Cc1ccc2c(c1)N(CC(=O)NCc1cccs1)C(=O)C(C)O2 (configuration not stated),-21.8% [at 2.29 µM],
Cc1ccc(S(=O)(=O)N[C@H]2COC(=O)CC=C[C@@H](C)[C@H]3C=C[C@H](O)[C@@H](COC(=O)CC=C[C@H]2C)O3)cc1,-9.33% [at 11.4 µM],3.16 µM (active)
Brc1cc2c(cc1/C=N/Nc1nc(N3CCCC3)nc(N3CCOCC3)n1)OCO2,,2.82 µM (active)
O=C(Oc1ccccc1)N1CCC2(CC1)CCN(c1ccncc1)CC2,-14.1%,
CS(=O)(=O)Nc1cccc(-c2cncnc2NCc2cccnc2)c1,,1 µM (active)
N#CCCn1c(=O)c(-c2ccc(F)cc2)nc2cnc(OCc3ccccc3)nc21,,15.8 µM (active)
O=C(CCN1C(=O)/C(=C/c2cccc(Br)c2)SC1=S)NNC(=O)c1cccnc1,,3.16 µM (active)
COc1ccc(CCNC(=O)CCCCCN2C(=O)c3ccccc3C2=O)cc1,,6.31 µM (active)
CCc1nnc(NC(=O)c2c(C)nn(-c3ccccc3)c2Cl)s1,4.89% [at 2.29 µM],
COc1cccc(OC)c1C(=O)NC(=S)N1CCN(c2ccc(C(F)(F)F)cc2[N+](=O)[O-])CC1,-16.4% [at 2.29 µM],

SMILES,"activity, negative = inhibition",AC50
CC(=O)OC[C@@H]1O[C@@H](O/N=C2/C[C@@H](O)[C@@H](O)[C@@H]3[C@@H]4C(=O)N(C[C@@H]5CCCO5)C(=O)[C@H]4CC[C@H]23)[C@H](OC(C)=O)[C@H](OC(C)=O)[C@@H]1OC(C)=O,-12.5% [at 11.4 µM],
COc1ccc(C(C(=O)NC2CCCCC2)N(C(=O)c2sc(C)nc2C)c2ccc(C(C)=O)cc2)cc1 (configuration not stated),,25.1 µM (active)
C#CCSc1nnc(-c2cc3c(C(F)(F)F)nn(C)c3s2)n1C,,7.94 µM (active)
CCCOc1ccc(CSC(CC(=O)O)C(=O)O)cc1 (configuration not stated),-9.38%,
C#CCOCCCC(=O)O,0.116% [at 11.4 µM],
C[C@@H](C(=O)Nc1ccc2ccccc2c1)[C@@H]1C[C@@]1(C)[C@@H](NS(=O)(=O)c1ccc(-c2ccccc2)cc1)c1ccccc1,-22%,
O=C(c1cccc(F)c1)N1CCC2(CCCN(Cc3ccccc3)C2)CC1,-24.7%,
COC(=O)[C@@]1(Cc2ccc(OC)cc2)[C@H]2c3cc(C(=O)N4CCCC4)n(Cc4nc5ccccc5[nH]4)c3C[C@H]2CN1C(=O)c1ccccc1,,2 µM (active)
CCOc1ccc(-n2c(C)nc3cc(C(=O)NCc4ccco4)ccc32)cc1,-16.2%,
NCC[C@H](N)C(=O)O,-6.61% [at 11.4 µM],
C[C@@H]1C(=O)N(C)C(=O)c2nc[nH]c21,-3.89%,
CCCCc1nc(SCC(=O)Nc2ncccn2)n[nH]1,-1.67%,
Cc1ccc(C2CC2C(=O)NN)cc1 (configuration not stated),,7.94 µM (active)
O=C(Oc1ccccc1N1C(=O)C2CCCCC2C1=O)c1ccccc1 (configuration not stated),-1.02% [at 2.29 µM],
CC(C)NC(=O)N1CC[C@@]2(CCCN(C(=O)c3cc(C(F)(F)F)cc(C(F)(F)F)c3)C2)C1,,15.8 µM (active)
COc1cccc(-c2nc(CS(=O)(=O)CC(=O)NCCCOC(C)C)c(C)o2)c1,,7.94 µM (active)
NC(=O)c1ncn([C@@H]2O[C@@H](CO)[C@@H](O)[C@H]2O)c1O,-3.29%,
O=C(Cc1ccccc1)NC(=S)Nc1cc(C(F)(F)F)ccc1Cl,-7.93% [at 2.29 µM],
CS[C@]12C(=O)C[C@]3(C)[C@@H](CC[C@@]3(O)C(=O)CO)[C@@H]1CCC1=CC(=O)CC[C@]12C,-14.7% [at 11.4 µM],
CCCc1nnc(NC(=O)CCC(=O)NCc2ccccc2OC)s1,2.33% [at 2.29 µM],
CC1CCN(c2ccccc2NC(=S)NC(=O)c2cccs2)CC1,,15.8 µM (active)
CCOc1ccc(C(C)=O)cc1N1C(=O)C2C3C=CC(O3)C2C1=O (configuration not stated),-20.8% [at 11.4 µM],
COc1ncc2ncc(=O)n(Cc3ccc(F)cc3)c2n1,,10 µM (active)
O=C(O)[C@@H](S)[C@H](S)C(=O)O,-14.7% [at 11.4 µM],
O=C(NC(NC(=S)Nc1cc(Cl)ccc1Cl)C(Cl)(Cl)Cl)c1ccco1 (configuration not stated),,6.31 µM (active)
C[C@@H](CCc1ccccc1)NC[C@H](O)c1ccc(O)c(C(N)=O)c1,,inactive

SMILES,"activity, negative = inhibition",AC50
CCC(=O)Nc1ccc2c(c1)C(=O)c1ccccc1C2=O,,7.08 µM (active)
O=C(CSc1nnc2c3ccccc3c3ccccc3c2n1)Nc1ccccc1,1.75% [at 2.29 µM],
COC(Cn1c(C)c(C(C)=O)c(C(C)=O)c1C)OC,-5.99%,
Cc1ccccc1Cn1cc(NC(=O)CSc2nc3c(c(C(F)(F)F)n2)CCc2ccccc2-3)cn1,,5.01 µM (active)
COCCNC(=O)CCCCCn1c(=S)[nH]c2ccccc2c1=O,,8.91 µM (active)
CC(C)N1CCC(=NNC(=O)c2ccc(Br)o2)CC1,,15.8 µM (active)
CSc1nnc(-c2sccc2OCc2ccccc2)n1C,-26.2%,
Cc1sc2c(c1C)c(=O)n(-c1ccccc1)c1nnc(C)n21,-6.33%,
O=c1c(-c2cc(F)cc(F)c2)nc2cnc(N3CCOCC3)nc2n1-c1ccccc1,-17.5%,
Cc1ccc(C(=O)N/N=C/c2ccc(S(=O)(=O)O)o2)c(Cl)c1,8.51%,
Cc1ccccc1OC1C(=O)N(Cc2ccc3c(c2)OCO3)C1c1sccc1C (configuration not stated),,0.794 µM (active)
Cc1ccc(CS(=O)(=O)CCC(=O)NCCCN2CCCC2)cc1,,28.2 µM (active)
COc1cccc(-c2nc(Nc3ccncc3)c3ccccc3n2)c1,,2.51 µM (active)
O=C(c1ccc2c(=O)n(Cc3ccco3)c(=S)[nH]c2c1)N1CCN(c2ccccc2)CC1,,6.31 µM (active)
c1ccc2c(NC3CCNCC3)nc(-c3ccoc3)nc2c1,-5.63%,
COc1ccc(Oc2c(C=O)c3ccccc3n2C)cc1,,17.8 µM (active)
Cc1ccc(S(=O)(=O)Oc2cc(N)c3c(n2)CCC3)cc1,-14.1% [at 11.4 µM],
CCOC(=O)N1CCN(C(=O)c2cc(-c3ccc(F)cc3)[nH]c2C)CC1,,11.2 µM (active)
CCOC(=O)CCN1C(=O)[C@H]2[C@@H]3[C@H](O)C=CC(=O)[C@H]3CC[C@H]2C1=O,-11.5% [at 11.4 µM],
COC(Cc1nnc(SC)n1-c1ccc(Cl)cc1)OC,-7.38%,
Cc1[nH]n(C(C)(C)C)c(=O)c1Sc1ccccc1,28.8%,
Cc1ccc(S(=O)(=O)N/N=C/c2cccn2-c2ccc(Cl)cc2)cc1,,10 µM (active)
CCOC(=O)C(C)(C)[C@H](O)C(C)C,2.08% [at 11.4 µM],
CCOC(=O)N/N=C1/C[C@@H](O)[C@@H](O)[C@@H]2[C@@H]3C(=O)N(c4cccc(Oc5ccccc5)c4)C(=O)[C@H]3CC[C@@H]12,-28.7% [at 11.4 µM],

# — PubChem BioAssay AID1851 (National Center for Advancing Translational Sciences (NCATS), 2009)
